Assay outcomes (PubChem)
Shown are actives, neighbours in structure and some others; about 6.8% of the full set was active somewhere.
NADH enzymes: inhibition of NAD/NADH coupling enzymes, library profiling | coupled PK/LDH NADH assays, four targets | IC50, µM (series often up to 10 µM) | actives 0.02% (n = 65,000) | AID 774;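 active = single-dose screening hits from any of four coupled enzyme assays that gave an IC50 when retested across doses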;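 note: the DPM-DC format reads NADH fluorescence rather than 340 nm absorbance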
PMK inhibit: blocks S. pneumoniae phosphomevalonate kinase; purified PMK, PK/LDH-coupled NADH absorbance 340 nm; inhibition, % at 10 µM; actives 0.49% (n = 65,000);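 active = top-ranked compounds by inhibition in the single 10 µM screen, taking a fixed number of the strongest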
Fluor 339 460: intrinsic fluorescence of library compounds, ex339/em460 – biochemical, MLSMR library, data from DPM-DC assay, artefact control, profiling panel; compound autofluorescence, ex339/em460 nm, NADH buffer; stronger effect = higher value; 1 = no-compound wells, NADH background; fluorescence fold increase at 10 µM; actives 5.5% (n = 65,000);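 active = at 10 µM, mean starting fluorescence two-fold or more over control wells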;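 note: signal is the first read of a kinetic run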
A340 absorber: compounds absorbing at 340 nm; compound absorbance at 340 nm, fold over control; fold change at 10 µM; 65,000 tested, under 10 active; AID 708;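 active = at 10 µM dose, initial 340 nm absorbance at least 2 fold that of control wells; inactive = change under 2 fold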;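 note: initial absorbance extrapolated from kinetic A340 decline of NADH oxidation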
Spn DPM-DC inh: S. pneumoniae DPM-DC inhibition | purified DPM-DC, PK/LDH coupled NADH fluorescence | calls only at 10 µM | actives 0.49% (n = 65,000);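 active = the 320 compounds with the highest percent inhibition in the single-dose primary screen, excluding strongly autofluorescent ones, cut at about 32% in these data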;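 note: kinetic rate of NADH fluorescence loss reporting ADP formed by the decarboxylase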
Spn MK inh: blocks S. pneumoniae mevalonate kinase. inhibition, % at 10 µM. actives 0.48% (n = 65,000). purified MK, PK/LDH-coupled NADH absorbance 340 nm;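 active = ranked among the strongest by inhibition in the single 10 µM screen, a fixed top-ranked set picked for dose follow-up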
Numbers stand for hits; – = inactive; · = not tested or not shown; + = active, no number.

SMILES	NADH enzymes	PMK inhibit	Fluor 339 460	A340 absorber	Spn DPM-DC inh	Spn MK inh
Cc1nn(Cc2ccc(C(=O)Nc3nccs3)cc2)c(C)c1Cl	–	–	–	–	–	–
N#Cc1nc(-c2cccs2)oc1N1CCN(Cc2ccccc2)CC1	–	–	3.8	–	·	–
COc1ccc(C2C=C(c3ccc(Br)cc3)Nc3nc(N4C(=O)CCC4=O)nn32)cc1 (stereo not given)	–	–	3.87	–	·	–
CCS(=O)(=O)N1CCC(C(=O)NCCc2ccc(C)cc2)CC1	–	–	–	–	–	–
CC(C)(CN=C1NS(=O)(=O)c2ccccc21)CNC(=O)CN1C(=O)c2ccccc2C1=O	–	–	–	–	–	–
c1coc(-c2nnc(-c3ccc4c(c3)OCO4)o2)c1	–	–	2.2	–	·	–
O=C(NCCN1CCOCC1)c1cc2sccc2n1Cc1ccc(Cl)cc1	–	–	–	–	–	–
COc1ccc(CCC(=O)Nc2nc3c(s2)CN(C)CC3)cc1OC	–	–	–	–	–	–
COc1cc(C(=O)O)cc(Br)c1OC1CCCC1	–	–	–	–	–	–
c1ccc2sc(Cc3nnc4n3CCCCC4)nc2c1	–	–	–	–	–	–
COc1ccc(C2=CC(c3ccc(F)cc3)n3nnnc3N2)cc1 (stereo not given)	–	–	–	–	–	–
COC(=O)C1=C(C(=O)c2ccc(C)cc2)C(c2ccc(OC)c(OC)c2)n2nnnc2N1 (stereo not given)	–	–	–	–	–	–
O=C(O)c1ccc(Cn2cc(Cl)cn2)cc1	–	–	–	–	–	–
CCC(C)NC(=O)CCC(=O)Nc1ccc2nc(N3CCOCC3)cc(C)c2c1 (stereo not given)	–	–	5	–	·	–
O=C(CSc1nnc2scc(-c3ccccc3)n12)N1CCN(Cc2ccccc2)CC1	–	–	–	–	–	–
CCOc1cc(-c2nnc(-c3ccco3)o2)cc(OCC)c1OCC	–	–	2	–	–	–
Cc1cc(O)c(C=Nc2cccc(Cl)c2)c(=O)o1	–	–	–	–	+	–
CCOc1cc2[nH]c(=O)n(CC3CCC(C(=O)NC(C)CC)CC3)c(=O)c2cc1OCC (stereo not given)	–	–	2.7	–	–	–
COc1ccc(CN2CCN(c3cccc(C)c3C)CC2)cc1OC	–	–	–	–	–	51
CC(=O)C(C)Oc1ccc2c3c(c(=O)oc2c1)CCCC3 (stereo not given)	–	–	2.07	–	·	–
N#Cc1nc(-c2cccc3ccccc23)oc1N1CCCCC1	–	–	3.7	–	·	–
O=C(NC1CC1)c1ccc(S(=O)(=O)NC2CCCCCC2)cc1	–	–	–	–	–	–
O=S(=O)(Nc1ccc(C(F)(F)F)cc1)c1cnc[nH]1	–	–	–	–	+	–
COc1ccc(-n2nc3cc(C)c(NC(=O)C(C)C)cc3n2)cc1	–	–	5.1	–	·	–
Cc1ccc(-n2c(=O)[nH]c3c(C(N)=O)nc(-c4ccc(C)o4)nc32)cc1	–	–	2.4	–	–	–
SMILES	NADH enzymes	PMK inhibit	Fluor 339 460	A340 absorber	Spn DPM-DC inh	Spn MK inh
COc1cc(Cl)c(S(=O)(=O)NCc2cccnc2)cc1Cl	–	–	–	–	–	–
Oc1[nH]c2ccccc2c1/C=N/c1nccs1	–	–	–	–	–	–
CCN(CC)CCCN(Cc1cc2cc(OC)ccc2[nH]c1=O)C(=O)Nc1ccccc1	–	–	–	–	–	–
Cc1nc(NCCCn2ccnc2)c2ccccc2n1	–	–	–	–	–	–
Cc1cccc(S(=O)(=O)C(C#N)c2nc3ccccc3nc2N2CCCC2)c1 (stereo not given)	–	–	3.9	–	·	–
COc1cccc(N2CC(O)=C(c3nc4ccccc4c(=O)[nH]3)C2=N)c1	–	–	2.09	–	·	–
CC(C)(C)C(=O)C(Oc1cccc2nonc12)n1cncn1 (stereo not given)	–	–	–	–	–	–
CCN1CCN(c2cc(C)c3cc(NC(=O)c4cnccn4)ccc3n2)CC1	–	–	–	–	–	–
COC(=O)c1ccccc1S(=O)(=O)N(Cc1cc2ccc(OC)cc2[nH]c1=O)CC1CCCO1 (stereo not given)	–	25	–	–	–	–
O=C(CN1C(=O)CCC1=O)Nc1nc(-c2nc3ccccc3s2)cs1	–	–	2.14	–	·	–
C=CCn1c(=N)c(C(=O)NCCCOC)cc2c(=O)n3cccc(C)c3nc21	–	–	2.28	–	·	–
OCCSc1nc(-c2cccnc2)nc2ccccc12	–	–	–	–	–	–
CCCCn1c(Cl)nc2c1c(=O)n(C)c(=O)n2C	–	–	–	–	–	40
CCN(CC)CCNc1ncnc2c1[nH]c1ccc(OC)cc12	–	–	2.4	–	·	–
CCCOc1ccc(-c2nc(C#N)c(N3CCN(CC)CC3)o2)cc1	–	–	3.4	–	·	–
COc1cccc(C2/C(=C(\O)c3ccc(OC)c(OC)c3)C(=O)C(=O)N2c2cc(C)on2)c1 (stereo not given)	–	–	–	–	–	–
COC(=O)c1ccc(COc2ccc3c(C)c(C)c(=O)oc3c2)o1	–	–	2.2	–	·	–
CC(=O)C1=C(O)C(=O)N(CCCCCC(=O)O)C1c1ccc(N(C)C)cc1 (stereo not given)	–	–	–	–	–	–
CCc1ccc2[nH]c(=O)c(CN(Cc3ccccc3)Cc3nnnn3Cc3ccco3)cc2c1	–	–	–	–	–	–
CC1CCN(c2oc(-c3cccc4ccccc34)nc2C#N)CC1	–	–	2.97	–	·	–
COc1ccc(CC(=O)NC2CCN(CC(=O)Nc3ccc4c(c3)OCCO4)CC2)cc1OC	–	–	–	–	–	–
CCCN1C(=O)c2ccccc2NC1c1ccc(OC)cc1O (stereo not given)	–	–	5	–	·	–
COC(=O)CSc1nc2sc3c(c2c(=O)n1C1CCCCC1)CCN(C)C3	–	–	2.5	–	·	–
Cc1ccc(CN2CCN(C(=O)C3CCC3)CC2)cc1	–	+	–	–	–	–
Cc1ccc(CN(Cc2cc3cc(C)ccc3[nH]c2=O)C(=O)N2CCOCC2)cc1	–	–	–	–	–	–
CCC(C)NC(=O)CSc1nc2ccc(N3CCOCC3)cc2c(=O)n1CCc1ccccc1 (stereo not given)	–	–	2.3	–	–	–
Cc1cc(=O)oc2cc(OCC(O)CN3CCN(c4ccccc4)CC3)ccc12 (stereo not given)	–	–	3.41	–	–	–
COC(=O)CCC(=O)Nc1ccc(Br)cc1	–	–	–	–	–	–
